Measurements taken from PubChem BioAssay AID504321 (NMMLSC, 2011).
Unmarked numbers belong to inactive results.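 The calls were made as follows: active = GFP response vs DMSO above 150% with enough events counted; inconclusive = fewer than 70 events counted for a yeast strain; inactive = the rest.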

assay: MEP2-GFP expression modulation in yeast, confirmation, flow cytometry, third cherry pick, S. cerevisiae (AID 504321);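 also: median per-cell GFP fluorescence by flow cytometry across all yeast cells; ratio of sample to DMSO median GFP so 100% equals the DMSO level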; settings: S. cerevisiae MEP2-GFP strain, 3 h, at 10 µM, stronger effect = higher value

Row | SMILES | GFP response vs DMSO
1 | CN(C)C(=O)Oc1ccc(Cl)c2cccnc12 | 110%
2 | CCN1CCN(c2ncnc3ccc(Br)cc23)CC1 | 112%
3 | C/C(O)=C(\C#N)C(=O)Nc1cc(Br)ccc1Br | 112%
4 | Cc1ccc2c(c1N)C(=O)c1ccccc1C2=O | 103%
5 | CN1CCN(c2ncnc3ccc(Br)cc23)CC1 | 101%
6 | CN(C)C(=O)Oc1ccnc2cc(Cl)ccc12 | 108%
